Bioassay records as filed in PubChem.
IDE exosite inh: exo-site inhibitors of human insulin-degrading enzyme; purified IDE, FL-6b probe fluorescence polarization; active compounds read low; z-score at 20 µM; hit rate 6.3% among 17,000; AID 1259349;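 active = z-score of -3 or lower, meaning strong loss of probe binding signal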;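 also: His-tagged human IDE residues 42-1019 made in E. coli with 30 nM FL-6b probe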
* hit, by the source's call; ! = a repeat was not active. This is one part of a sample in which hits are shown more often than they occur.

SMILES | IDE exosite inh
O=C(Cc1ccccc1)N1CC(=O)N2[C@H](C1)[C@H](c1ccc(-c3cccc(F)c3)cc1)[C@@H]2CO | 2.6
CO[C@@H](CN(C)C(=O)c1cc(Cl)cc(Cl)c1)[C@H](C)CN(C(=O)Nc1ccc(F)cc1)[C@@H](C)CO | -0.28
CCN(C[C@H]1N[C@@H](CO)[C@@H]1c1ccc(C2=CCCC2)cc1)C(=O)c1cccnc1 | 1.2
O=C(NC1CCCC1)N1CC(=O)N2[C@H](CO)[C@@H](c3ccc(-c4ccncc4)cc3)[C@H]2C1 | 1.1
OC[C@H]1[C@H](c2ccc(-c3ccc(F)cc3)cc2)[C@@H]2CN(Cc3ccncc3)CCCCN12 | 2.9
CCS(=O)(=O)N1CCCCN2[C@H](CO)[C@H](c3ccc(C#Cc4ccccn4)cc3)[C@@H]2C1 | -0.051
Cc1cccc(-c2ccc([C@H]3[C@@H](CO)N4CCCCN(S(=O)(=O)c5cn(C)cn5)C[C@@H]34)cc2)c1 | 0.53
OC[C@@H]1[C@H](c2ccc(-c3ccccc3)cc2)[C@H]2CN(Cc3cncnc3)CCCCN12 | 0.12
COc1ccccc1-c1ccc([C@H]2[C@@H](CO)N3CCCCN(S(=O)(=O)c4cn(C)cn4)C[C@@H]23)cc1 | 0.4
CO[C@H]1CN(C)C(=O)c2ccc(NS(=O)(=O)c3c(C)noc3C)cc2OC[C@@H](C)NC[C@H]1C | 0.34
COc1ccccc1-c1ccc([C@@H]2[C@H](C#N)N(C(=O)C3CCC3)[C@H]2CO)cc1 | -1.5
C[C@H](O)C#Cc1ccc([C@H]2[C@H](CO)N3CCCCN(C(=O)c4ccc5c(c4)OCO5)C[C@@H]23)cc1 | 0.21
O=C(NC1CCCC1)N1CC(=O)N2[C@H](CO)[C@@H](c3ccc(/C=C/c4ccccc4)cc3)[C@H]2C1 | -9.5*
COc1ccc(-c2ccc([C@@H]3[C@H]4CN(C(=O)c5cccnc5)CC(=O)N4[C@H]3CO)cc2)cc1 | 1.7
O=C(C1CCCCC1)N1CC(=O)N2[C@H](CO)[C@H](c3ccc(C#Cc4cccc(F)c4)cc3)[C@@H]2C1 | 0.66
COc1ccccc1-c1ccc([C@@H]2[C@@H](CO)N(CC3CC3)C23CN(S(C)(=O)=O)C3)cc1 | -0.36
COc1ccccc1-c1ccc(C2[C@@H]3CN(C(=O)c4ccncc4)C[C@H]2N3)cc1 (some centres not stated) | -7.3*!
CCC(=O)N1CCCCN2[C@H](CO)[C@@H](c3ccc(/C=C/c4ccccc4)cc3)[C@@H]2C1 | -4.5*
CO[C@H]1CC[C@@H]2CCN(C)C(=O)[C@H](C)N(C)C(=O)c3cccc(C#N)c3OC[C@H]1O2 | 0.6
CCS(=O)(=O)N1CCCCN2[C@H](CO)[C@H](c3ccc(-c4ccccc4F)cc3)[C@H]2C1 | -2.2
CN(C)CC#Cc1ccc([C@@H]2[C@H](CO)N3CCCCN(C(=O)CN(C)C)C[C@@H]23)cc1 | 4
O=C1CN(S(=O)(=O)Cc2ccccc2)C[C@H]2[C@@H](c3ccc(C#Cc4cccnc4)cc3)[C@H](CO)N12 | 0.3
COc1ccc2c3c([nH]c2c1)[C@@H](CO)N(Cc1ccccn1)CC31CCN(C(C)=O)CC1 | -3.6*
O=C(c1cnccn1)N1CC(=O)N2[C@H](CO)[C@@H](c3ccc(C4=CCCCC4)cc3)[C@H]2C1 | 0.26
CCCN1C[C@@H](C)[C@@H](OC)CN(C)C(=O)c2cc(NS(=O)(=O)c3ccccc3)ccc2OC[C@@H]1C | -0.77
SMILES | IDE exosite inh
COc1ccccc1-c1ccc([C@@H]2[C@H](CO)N3CCCCN(C(=O)c4cccnc4)C[C@@H]23)cc1 | -4.1*
COc1cccc(C#Cc2ccc([C@@H]3[C@@H](CO)N4C(=O)CN(C(C)=O)C[C@@H]34)cc2)c1 | -7.5*
O=C(c1cccnc1)N1CC(=O)N2[C@H](CO)[C@@H](c3ccc(-c4cccnc4)cc3)[C@H]2C1 | 0.23
O=S(=O)(Cc1ccccc1)N1CCCCN2[C@@H](CO)[C@H](c3ccc(C#Cc4ccccc4)cc3)[C@@H]2C1 | 2.5
O=C(NC1CCCC1)N1CCCCN2[C@@H](CO)[C@H](c3ccc(-c4cncnc4)cc3)[C@@H]2C1 | 1.9
CN(C)C(=O)c1cccc(-c2ccc(C3[C@H]4CNC[C@@H]3N4Cc3cccnc3)cc2)c1 (some centres not stated) | 1.1
CN(C)CC#Cc1ccc([C@H]2[C@@H](CO)N3C(=O)CN(C(=O)c4cccnc4)C[C@@H]23)cc1 | 2.9
CN1C(=O)c2cc(NC(=O)Cc3cccs3)ccc2OC[C@@H]2O[C@@H](CC(=O)NCCCN3CCOCC3)CC[C@H]21 | -1
N#C[C@@H]1[C@@H](c2ccc(C#Cc3ccccc3F)cc2)[C@@H](CO)N1C(=O)C1CC1 | -1.6
N#C[C@H]1[C@@H](c2ccc(C#Cc3ccc(F)cc3)cc2)[C@H](CO)N1C(=O)C1CCCC1 | 5.4
O=C(C[C@H]1CC[C@H](NC(=O)Nc2ccc(C(F)(F)F)cc2)[C@@H](CO)O1)NCc1cccc(F)c1 | 3
COc1ccc(NC(=O)N2CCCCN3[C@H](CO)[C@H](c4ccc(-c5ccccc5F)cc4)[C@H]3C2)cc1 | 0.79
